± gives the standard deviation of the averaged measurements. Over roughly 25,000 sequences, “ln(normalized median fluorescence intensity)” has its median near 8.9; the highest 2% begin near 10. This excerpt belongs to a sample that is enriched for the highest values.
What follows are sequences tested on PfAP2-LT AP2 domain (GST-tagged) (assay: gcPBM binding intensity (ln(normalized median fluorescence intensity)); higher = stronger DNA binding).
Method in brief: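 Plasmodium falciparum DNA-binding domains carrying a GST tag were expressed in E. coli and applied for 1 h, at about 25 μg on average, to an Agilent 4 × 180k array. The array held primer-extended double-stranded 36-bp intergenic genomic probes together with negative controls, and binding took place in 1× PBS with 1% milk, 0.2 mg/ml BSA, 0.5% salmon testes DNA and 0.03% Triton X-100. An Alexa488 anti-GST antibody detected bound protein, and the array was scanned at 488 nm. Binding intensity is taken as the highest Masliner-normalised natural-log median intensity across replicate spots of either probe orientation.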

In order of rising “gcPBM binding intensity (ln)” value:
1. AATTTATAAATAATTAATTTGATAAATTATAAAGGG [GTGCAC_negctrl_site544]  8.45 ± 0.45
2. TTCTGAACAAAATTATATATTTATTTTTATTTTCAT [CACACA_negctrl_site422]  8.48 ± 0.5
3. TACTTATTGTGATACTTATATTATTTTATGATTAAA [XGTACX_negctrl_site353]  8.5 ± 0.42
4. TTTTGGTGGGTTACAAGTACTCAAAATGGATTGTTA [XGTACX_site1951]  8.56 ± 0.38
5. GTTGCCATCATTTGGCGTACAGTCAAAACCAAATCT [XGTACX_site1398]  8.56 ± 0.37
6. TGTGTCAAGTTTAATAAACGCATATAATATATATGA [CACACA_negctrl_site607]  8.59 ± 0.41
7. GTAATTATTAATAAAACATGCGTATAAAATTTTCTC [TGCATGCA_site50]  8.62 ± 0.46
8. AAAAAGAAATATTTATGTACATAATAATAATATTTT [XGTACX_site4693]  8.63 ± 0.44
9. AAAAAAAAAAAAAAAACACACAATTGAATTATTAAG [CACACA_site2864]  8.7 ± 0.61
10. TATAAAAAAATATATATATATATTATATGTGTAGAA [TGCATGCA_negctrl_site391]  8.71 ± 0.54
11. TTTATTTCCTTTTTGTGTACATATATATGTAATTCA [XGTACX_site1718]  8.78 ± 0.53
12. TATTTATTTAAAGGCACACATATTTTTATACTTTCT [CACACA_site3163]  8.79 ± 0.49
13. TATTGTAAGAAAGGCACACAGATAAAATTATTATAT [CACACA_site2921]  8.83 ± 0.51
14. TTATTGCGCACAATTTGTACATATATATATATAGAA [XGTACX_site7573]  8.84 ± 0.4
15. TAATATCAAACCTATAGTACATAAGGTATAAAAAAG [XGTACX_site3533]  8.86 ± 0.44
16. GTATATTGTACCATCACACATGTAAAACATAGATGT [CACACA_site5359]  8.94 ± 0.43
17. TGGTATATATTTCCTTGTACATATAATATATATTGT [XGTACX_site3961]  8.94 ± 0.51
18. ATTTATATGTAGATGTGTACTTAATTGTAATGTGTT [XGTACX_site6422]  8.95 ± 0.45
19. TATCATAAAATATGTAGTACGTATATATATAAAAAT [XGTACX_site5455]  8.97 ± 0.41
20. AATCTGATTTGTATATGTACACAAATATTTTTATTT [XGTACX_site5295]  8.99 ± 0.53
21. AAAAAAAGGTAAAATTGTACATACGCACAAAAATAT [XGTACX_site2887]  9 ± 0.51
22. ATTTATGAAAGAAATAGTACACACATAAACATTTGT [XGTACX_site5862]  9.03 ± 0.36
23. TATATATATATATTTACACACATTCATATAAATTCA [CACACA_site3532]  9.04 ± 0.28
24. ACAACACATATTCATCGTACATGTATTAGGAAGACA [XGTACX_site1859]  9.04 ± 0.42
25. TTTGTGCCTATAAATTAACACACAGAAATATATAGA [CACACA_site8175]  9.06 ± 0.28
26. AACAAAATTGAAGGAACACACATACATATTTATATA [CACACA_site6227]  9.07 ± 0.41
27. TTTATATTTAAATGCATGCACTTTCTATTTTTTTTT [GTGCAC_site9959]  9.13 ± 0.53
28. TACTTCATTCATTTTACACACATATAAACCCTTTTA [CACACA_site3229]  9.15 ± 0.47
29. TTCTTATATTGTACAGTACACACCTTTATAATGTTA [CACACA_site7953]  9.15 ± 0.49
30. TAATATAATCTGAGTGCACACAAATAAATAAACATA [CACACA_site8032]  9.16 ± 0.44
31. CTTACATATTACATATGTACATATACACCTTATGTC [XGTACX_site4679]  9.19 ± 0.41
32. CAGACGCACGTATTTGCACACATTGCCACGTAATTA [CACACA_site3349]  9.28 ± 0.37
33. AATTTTTTTTTTTTTTTTTTTTATATATGTGTGTGT [XGTACX_negctrl_site129]  9.32 ± 0.42
34. GGCTAAAAGTTGCACACACACAAAAAAAAAAAAAAA [CACACA_site7531]  9.37 ± 0.51
35. GTTTTATAAAAAGGCGCACACATATACATAAATATA [CACACA_site1864]  9.37 ± 0.47
36. ATAAAAATAAAAAGTGTGCACACAAAAATATATATA [GTGCAC_site9931]  9.62 ± 0.36
37. TACACCCATAGACACACACACACGCATAAAAAAAAA [CACACA_site8428]  9.95 ± 0.55
38. GTAATCCACAAACACACACACATACACATATATATA [CACACA_site2728]  9.98 ± 0.19
39. AAATTTATAAAGAACACACACATATATATATATATA [CACACA_site48]  10 ± 0.21
40. TACAGACATAGACACACACACACGCATAAAAAAAAA [CACACA_site6820]  10 ± 0.51
41. TACACAAATATATATATATATATATATATATATATA [XGTACX_negctrl_site305]  10 ± 0.5
42. AAAAAAAAAAAAAAGACACACATATATATATATATA [CACACA_site633]  10.1 ± 0.13
43. AATCCACAAAGACACACACACACATATATATATATA [CACACA_site1269]  10.2 ± 0.23
44. TGCAATTGTAAAGGCGCACACATATATATATATATA [CACACA_site4894]  10.2 ± 0.13
45. GCACAAATATATATATATATATATATATATATATAT [GTGCAC_negctrl_site661]  10.2 ± 0.12
46. TTTTTTATATATGTGTGTGTGTGTGTGTCAAGTTTA [GTGCAC_negctrl_site460]  10.3 ± 0.24
47. TACAATTGTAAAGGCGCACACATATATATATATATA [CACACA_site1392]  10.3 ± 0.23
48. ATTTGGCATAGACACACACACACACGCACGCACATA [CACACA_site6424]  10.3 ± 0.28
49. AAATTTGGCAGACACACACACACACGCACACGCACA [CACACA_site6423]  10.4 ± 0.33

— the supplement of paper PMC11417369
